From PubChem BioAssay
BAZ2B inh – qHTS Assay for Inhibitors of BAZ2B. AlphaScreen BAZ2B-H3K14Ac peptide displacement. Potency, µM (top dose mostly 114 µM), most hits filed as inhibitors. hit rate 4.4% among 360,000. AID 504333, 2011; also: nearly all actives have a fitted effect of over 60% in size
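In this displacement format the biotinylated H3(5-23) peptide acetylated at Lys14 serves as ligand at 50 nM, with BAZ2B at 50 nM in PBS pH 7.4 containing 0.01% Tween-20. Donor and acceptor beads are 10 ug/mL final.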
HP1b binding inh – HTS for Inhibitors of HP1-beta Chromodomain Interactions with Methylated Histone Tails; Chromobox protein homolog 1 (Homo sapiens), P83916; AlphaScreen HP1-beta / biotin-H3K9me3 peptide binding; hit rate 0.56% among 390,000; AID 540317, 2011; Potency, µM (titrated, usually from 114 µM), hits mostly inhibitors; also: nearly all actives have a fitted effect of over 70% in size
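Compound inhibition of the preformed complex between 50 nM HP1-beta and 50 nM biotinylated H3K9me3 peptide was read by AlphaScreen. Buffer was PBS pH 7.4 with 0.01% Tween-20. Incubations ran 30 min at room temperature, with 10 ug/mL donor/acceptor beads.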
PLK1 PBD inh – qHTS for Inhibitors of PLK1-PDB (polo-like kinase 1 - polo-box domain): Primary Screen; hit rate 2.8% among 360,000; Plk1 PBD binding of FITC phosphopeptide, fluorescence polarization; Serine/threonine-protein kinase PLK1 (Homo sapiens), P53350; Potency, µM, actives largely listed as inhibitors; AID 720504, 2013; also: series mostly up to about 57 µM; nearly all actives have a fitted effect of over 65% in size
JMJD2A Tudor – qHTS Assay for Inhibitors of JMJD2A-Tudor Domain | AlphaScreen JMJD2A-Tudor / H3K4me3 peptide binding | Potency, µM (top dose mostly 114 µM), most hits filed as inhibitors | hit rate 4.4% among 390,000 | AID 504339, 2011; also: nearly all actives have a fitted effect of over 50% in size
Sfp PPTase inh – qHTS Assay for Inhibitors of Bacillus subtilis Sfp phosphopantetheinyl transferase (PPTase). 4'-phosphopantetheinyl transferase ffp (Bacillus subtilis), Q9F4F7. Biochemical Sfp PPTase activity, qHTS. Potency, µM, usual class: inhibitors. hit rate 3.5% among 310,000;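 also: the enzyme is Sfp with the accession as filed and its product quenches rhodamine fluorescence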
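Reaction rates are the 30-min fluorescence difference (ex 525, em 598 nm) in wells containing 15 nM Sfp, 5 uM rhodamine-CoA and 12.5 uM BHQ-2-YbbR at pH 7.6 with 10 mM MgCl2.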
G9a block – qHTS Assay for Inhibitors of Histone Lysine Methyltransferase G9a. G9a H3K9 monomethylation, AlphaScreen, 2 h. Potency, µM (highest dose often 102 µM), usual class: inhibitors. hit rate 8.8% among 350,000; also: nearly all actives have a fitted effect of over 75% in size
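Signal arises when biotinylated H3K9 peptide, once monomethylated, bridges streptavidin donor and antibody-captured acceptor beads. Enzyme at 20 nM was preincubated 15 min with test compounds; peptide 500 nM and SAM 20 uM then reacted for 2 h.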
Hits are given with their value; i = inactive; ? = inconclusive; nt = not tested or not shown; [ ] = dose if it differs, or a comment. Rows were chosen to be rich in hits. Some 12% of all compounds tested hit in one or more screens of this group. Calls follow the shape of the dose curve; as a rule, active = well fitted curve in the direction sought with a large enough effect; inconclusive = small, poorly fitted or top-dose-only effect, or another doubt; inactive = no such curve, though single readings can be large; an effect the other way counts as inactive or inconclusive.

SMILES | BAZ2B inh | HP1b binding inh | PLK1 PBD inh | JMJD2A Tudor | Sfp PPTase inh | G9a block
O=C(NCCc1ccc(Cl)cc1)C(=O)NCC(c1ccco1)S(=O)(=O)c1ccc(Cl)cc1 (configuration not stated) | i | i | nt | i | nt | i
O=C1C(=O)N(C2CCN(C(=O)c3ccc(F)cc3)CC2)CCN1Cc1ccc(F)cc1 | i | i | nt | i | nt | i
COc1cccc(C(=O)Oc2ccccc2/C=C\C(=O)c2cc3ccccc3o2)c1 | ? | i | i | i | ? | 11µM
COc1ccccc1N1CC(C)(C)C(=O)N(C(=O)c2ccc(C)cc2)C1=S | ? | i | i | i | i | nt
COc1ccccc1-n1cnc2cc(NS(=O)(=O)c3ccc(Br)cc3)ccc21 | i | i | i | i | i | i
Cc1nnc(SCC(=O)c2cc(C)n(-c3ccc4c(c3)OCO4)c2C)s1 | 45µM | i | i | ? | i | ?
Cc1ccc(S(=O)(=O)Nc2c(Cl)c(Cl)c(O)c3ccccc23)cc1 | 45µM | nt | nt | nt | 45µM | 1.3µM
CCOC(=O)C1=C(C)OC(N)=C(C#N)C1c1cc(OC)c2c(c1)OCO2 (configuration not stated) | i | i | i | i | i | i
CCOC(=O)N1CCN(C(=O)c2cccc(NS(=O)(=O)c3ccc(F)c(F)c3)c2)CC1 | i | i | i | i | i | i
CCc1ccc(NC(=S)Nc2cccc3cnccc23)cc1 | ? | i | i | i | 22µM | 45µM
Clc1ccc(C2=Nn3c(nnc3-c3n[nH]c4c3CCC4)SC2)cc1Cl | i | i | i | ? | i | 11.2µM
NCCC(=O)N1c2ccccc2Sc2ccccc21 | i | i | i | i | i | nt
CN(C)S(=O)(=O)c1cccc(NC(=S)N/N=C/C(c2ccccc2)c2ccccc2)c1 | i | i | i | ? | ? | 25µM
N#Cc1nc(-c2ccco2)oc1N1CCOCC1 | i | i | i | i | i | i
CC(C)=Cc1oc2ccc([N+](=O)[O-])cc2c1N1CC(C)OC(C)C1 (configuration not stated) | 63.1µM | ? | i | i | i | 14.1µM
O=C(NNC(=S)Nc1ccc(Cl)cc1)c1ccccc1 | i | i | i | i | i | 35µM
Cc1ccc(S(=O)(=O)NCCCCCC(=O)Nc2ccccc2)cc1 | i | i | i | i | i | i
Cc1ccc(S(=O)(=O)Nc2cc(C(F)(F)F)ccc2N2CCOCC2)c(C)c1 | i | i | i | i | i | 50µM
Cc1ccc(NC(=O)CCC(=O)c2cccs2)nc1 | ? | i | i | ? | nt | 44.7µM
O=C(CCNC(=O)c1ccccc1)NNC(=O)c1ccc(F)cc1 | nt | i | i | i | nt | nt
CCOc1ccc(/C=C2/SC(=S)N(n3c(C)ccc3C)C2=O)cc1 | 11.2µM | 14.1µM | i | 22.4µM | i | 10µM
Cc1ccc(C)c(N2CCN(Cc3csc(C)c3)CC2)c1 | ? | i | nt | i | nt | ?
O=C(CSc1ccc(-c2ccccn2)nn1)NCc1ccc(F)cc1 | 3.2µM | i | i | 7.9µM | i | i
S=C(Nc1ccc(Cl)cc1Cl)Nn1cnnc1 | i | i | 6.7µM | i | 12.6µM | ?
O=C(O)c1ccc(/C=C/c2ccc3cccc(O)c3n2)cc1 | i | i | i | i | 39.8µM | ?
SMILES | BAZ2B inh | HP1b binding inh | PLK1 PBD inh | JMJD2A Tudor | Sfp PPTase inh | G9a block
CCOC(=O)/C(=N\Nc1ccc(Cl)cc1)Sc1nnc(-c2ccc(OC)cc2)n1C | ? | i | i | i | i | 10µM
O=C1N=c2ccccc2=C1c1sc(NS(=O)(=O)Cc2ccccc2)nc1O | ? | i | ? | ? | i | i
CS(=O)(=O)N1CCC2(CCCN(Cc3ccc(C#N)cc3)C2)CC1 | nt | nt | nt | nt | i | i[12.7 µM]
S=C(Nc1ccc2c(c1)OCO2)Nc1ccccc1Cl | i | i | ? | i[11.4 µM] | 17.8µM | ?
CCCc1ccc(OCC(=O)Nc2sc(C(=O)OCC)c(C)c2C(=O)OCC)cc1 | i | i | nt | i | nt | i
CC(C)(C=O)C1=CC(=O)c2ccccc2C1=O | 50µM | 5µM | 2.1µM | 25µM | 6.3µM | 1.8µM
